Experimental data: PubChem BioAssay AID2061166 (Soto Lab, Mitchell Center for Alzheimers Disease and …, 2025)
Values without a mark were called inactive. Activity calls are given as the source filed them.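 The calls were made as follows: active = mean tau seeding fluorescence area under 1% of vehicle, meaning inhibition above a set limit; inactive = the rest.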

These compounds were tested against Microtubule-associated protein tau (Homo sapiens) (UniProt P10636) (assay: inhibitors of seeded tau aggregation, primary screen, biochemical, seed amplification, ThT fluorescence (AID 2061166)). Conditions: Recombinant tau seeded by AD brain, ThT fluorescence AUC; at 100 µM; hits give high values.
Microtubule-associated protein tau (Homo sapiens), sequence (P10636 whole entry, looked up): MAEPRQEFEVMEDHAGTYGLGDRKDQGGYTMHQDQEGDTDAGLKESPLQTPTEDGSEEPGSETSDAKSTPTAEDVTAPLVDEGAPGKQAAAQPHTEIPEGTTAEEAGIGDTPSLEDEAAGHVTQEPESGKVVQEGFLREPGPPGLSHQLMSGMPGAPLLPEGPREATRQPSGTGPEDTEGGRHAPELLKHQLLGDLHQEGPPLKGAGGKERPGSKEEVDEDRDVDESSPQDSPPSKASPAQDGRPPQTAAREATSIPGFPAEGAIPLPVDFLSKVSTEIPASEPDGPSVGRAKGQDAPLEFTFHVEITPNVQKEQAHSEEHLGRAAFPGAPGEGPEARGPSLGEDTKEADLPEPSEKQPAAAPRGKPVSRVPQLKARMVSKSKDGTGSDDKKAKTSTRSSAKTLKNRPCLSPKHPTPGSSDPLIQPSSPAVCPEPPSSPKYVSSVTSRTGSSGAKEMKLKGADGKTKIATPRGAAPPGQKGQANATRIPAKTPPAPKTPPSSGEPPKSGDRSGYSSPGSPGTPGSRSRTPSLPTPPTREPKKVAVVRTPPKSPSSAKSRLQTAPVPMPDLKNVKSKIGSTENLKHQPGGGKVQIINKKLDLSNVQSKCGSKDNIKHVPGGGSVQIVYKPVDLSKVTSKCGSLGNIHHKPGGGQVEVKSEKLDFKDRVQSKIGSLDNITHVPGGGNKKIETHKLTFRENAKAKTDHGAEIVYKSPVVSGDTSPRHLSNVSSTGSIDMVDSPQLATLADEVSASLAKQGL
`O=C(OC1CC2CCC(C1)[N+]21CCCC1)C(O)(c1ccccc1)c1ccccc1` (stereo not drawn) gave an inhibition of 16.5%. In the case of `C#Cc1cccc(Nc2ncnc3cc4c(cc23)OCCOCCOCCO4)c1`, the inhibition is reported as -14.6%. With `O=NN(CCCl)C(=O)NC1CCCCC1` the inhibition was 14.1%. With `CC1(O)Cc2oc3cc(O)c(O)c(C(=O)O)c3c(=O)c2CO1` (stereo not drawn) the inhibition was 33.4%. `CC1COc2c(N3CCN(C)CC3)c(F)cc3c(=O)c(C(=O)O)cn1c23` (stereo not drawn) gave an inhibition of -27.6%. Work on `CC12CC3CC(C)(C1)CC(N)(C3)C2` yielded an inhibition of 10.2%. With `Nc1cccc2c1C(=O)N(C1CCC(=O)NC1=O)C2=O` (stereo not drawn) the inhibition was 16.4%. `CN1CC(C(=O)NC2(C)OC3(O)C4CCCN4C(=O)C(Cc4ccccc4)N3C2=O)CC2c3cccc4[nH]cc(c34)CC21` (stereo not drawn) gave an inhibition of 34.2%. `CC(=O)c1c(O)c(C)c(O)c2c1OC1=CC(=O)C(C(C)=O)C(=O)C12C` (stereo not drawn) showed an inhibition of 21.4%. With `O=c1c(-c2ccc(O)cc2)coc2cc(O)cc(O)c12` the inhibition was -59.4%. Work on `COC1C(=O)C2(C)C(OC)CC3OCC3(OC(C)=O)C2C(OC(=O)c2ccccc2)C2(O)CC(OC(=O)C(O)C(NC(=O)OC(C)(C)C)c3ccccc3)C(C)=C1C2(C)C` (stereo not drawn) yielded an inhibition of 10.4%. `CCCCOc1ccc(CC(=O)NO)cc1` gave an inhibition of 16.6%. Compound `Nc1ccccc1NC(=O)c1ccc(CNC(=O)OCc2cccnc2)cc1` has an inhibition of -34.7%. Compound `CNCCC(Oc1cccc2ccccc12)c1cccs1` (stereo not drawn) has an inhibition of 48.5%. `CN(C)c1ccc(C=CC=O)cc1` gave an inhibition of 37.8%. With `Oc1cc(O)c2c(c1)OC(c1ccc(O)c(O)c1)C(O)C2` (stereo not drawn) the inhibition was 88.6%. `CN=c1ccc2nc3ccc(N)cc3sc-2c1` was tested, and the inhibition was 100% (active). With `Nc1nc2[nH]cc(CCc3ccc(C(=O)NC(CCC(=O)O)C(=O)O)cc3)c2c(=O)[nH]1` (stereo not drawn) the inhibition was 15.2%. `CCC1=CC2CN(C1)Cc1c([nH]c3ccccc13)C(C(=O)OC)(c1cc3c(cc1OC)N(C)C1C(O)(C(=O)OC)C(OC(C)=O)C4(CC)C=CCN5CCC31C54)C2` (stereo not drawn) was tested, and the inhibition was 27%. Compound `Cc1ccc(C(C)C)cc1O` has an inhibition of 10.5%. With `CC(=O)Oc1cc(C(F)(F)F)ccc1C(=O)O` the inhibition was 27%. In the case of `CNc1ccc2nc3ccc(=[N+](C)C)cc-3sc2c1`, the inhibition is reported as 100% (active). Compound `Cc1ccc(Nc2nccc(N(C)c3ccc4c(C)n(C)nc4c3)n2)cc1S(N)(=O)=O` has an inhibition of -1.27%. Work on `COC(=O)/C=C/C(=O)OC` yielded an inhibition of 3.37%. `COc1ccc2[nH]cc(CCNC(C)=O)c2c1` gave an inhibition of -15.9%. Work on `CC(OC1OCCN(Cc2n[nH]c(=O)[nH]2)C1c1ccc(F)cc1)c1cc(C(F)(F)F)cc(C(F)(F)F)c1` (stereo not drawn) yielded an inhibition of 60.4%. `COc1cc(C=CC(=O)CC(=O)C=Cc2ccc(O)c(OC)c2)ccc1O` gave an inhibition of 86.4%. In the case of `COc1ccc(Cc2cnc(N)nc2N)cc1OC`, the inhibition is reported as 37.1%. `NC(=O)OCC(COC(N)=O)c1ccccc1` gave an inhibition of -8.84%. Compound `O=S(=O)(O)c1cc(S(=O)(=O)O)c2c(N=Nc3ccccc3)c(O)ccc2c1` has an inhibition of 39%. Work on `C=CCc1ccc(O)c(-c2ccc(O)c(CC=C)c2)c1` yielded an inhibition of 93.5%. `CN(C)CCCN1c2ccccc2Sc2ccc(Cl)cc21` showed an inhibition of 25.9%. `CC1(C)OC2COC3(COS(N)(=O)=O)OC(C)(C)OC3C2O1` (stereo not drawn) showed an inhibition of 20.5%.
